Source: PubChem BioAssay AID977606 (Broad Institute, 2014)
Screen size: about 1,500 compounds; about 430 (29%) were called active. How the calls were made is not given here. These entries were drawn from the full list. Entries with a potency or affinity are not part of this list.

Test: insulin secretion activators without glucose, dose response, counter-screen for glucose-dependent insulin secretion activators, cell-based, INS-1E, Gaussia luciferase, luminescence, cherry-pick (AID 977606)
Conditions: INS-1E Gaussia luciferase insulin secretion, no glucose, 100% = twice neutral-control luminescence; series mostly up to 35 µM

| SMILES | outcome |
| --- | --- |
| CCCCOc1ccc(C2=NNC(=O)CC2)cc1 | inactive |
| CCc1cc2c(COC(=O)c3cccc(NS(C)(=O)=O)c3)cc(=O)oc2cc1O | inactive |
| COCCNc1nc(Oc2ccc(C(N)=O)cc2)c2sccc2n1 | inactive |
| CC(C)Cc1nc2n[nH]c(N)c2c2c1COC(C)(C)C2 | inactive |
| Cc1cc(C)c2oc(C(=O)Nc3ccc(S(=O)(=O)Nc4nccc(C)n4)cc3)cc(=O)c2c1 | inactive |
| C=CCNC(=O)c1cc(-c2ccc3c(c2)OCO3)on1 | inactive |
| O=C(N/N=C/c1ccc2c(c1)OCO2)c1ccc(Cl)cc1Cl | inactive |
| COc1ccc(C2CC(=O)Nc3sc(=N)c4c(N)c(C#N)c(N)nc4c32)cc1OC (stereo not given) | inactive |
| Cc1ccsc1/C=N/n1c(-c2ccncc2)n[nH]c1=S | inactive |
| COCCNc1nc(N2CCCCC2)c2cnn(C)c2n1 | inactive |
| COc1cc2c(cc1OC)C(Cc1ccc(O)cc1)N(C)CC2 (stereo not given) | inactive |
| COc1cc2c(cc1OC)C(Cc1ccc(O)cc1)NCC2 (stereo not given) | inactive |
| c1ccc(-c2nc(NCC3CC3)nc3ccsc23)cc1 | inactive |
| CN1CCCCC(NC(=O)c2ccccc2)C1=O (stereo not given) | inactive |
| Cc1nccn1-c1ncnc2sc3c(c12)CCCC3 | inactive |
| COc1ccccc1CSc1nc2c(c(=O)n(C)c(=O)n2C)n1C | inactive |
| COC(=O)c1ccc(CNC(=O)CCc2c[nH]c3ccccc23)cc1 | inactive |
| Cc1nnc2c(NCCC(C)C)nc3ccccc3n12 | inactive |
| CCOC(=O)c1nc(NCc2cccnc2)c2ccccc2n1 | inactive |
| Cn1c(=O)n(Cc2ccccc2Br)c2ccccc21 | inactive |
| CC(C)CCN1CC(O)=C(c2nc(-c3ccc(Cl)cc3)cs2)C1=N | inactive |
| C=CCNc1cc(C)oc(=O)c1C(=O)CCC | inactive |
| COc1ccccc1Cn1c(=O)oc2ccccc21 | inactive |

| SMILES | outcome |
| --- | --- |
| COc1ccc(CNC(=O)C2Cc3c(-c4cccc(F)c4)ccnc3O2)cc1OC (stereo not given) | inactive |
| COc1ccccc1CNS(=O)(=O)c1cc(-c2cc(C)no2)ccc1C(C)C | inactive |
| COc1ccc(CN2CCOC2=O)cc1OC | inactive |
| COC(=O)[C@]1(Cc2ccccc2)N[C@H](CN(C)C(=O)Nc2ccc(C)cc2)[C@@H]2C(=O)N(C)C(=O)[C@@H]21 | inactive |
| CCNc1nc(NC(C)C)nc(N(C)C#N)n1 | inactive |
| CC1CN(S(=O)(=O)c2cc(C(=O)NC(C)c3cccnc3)ccc2Cl)CC(C)O1 (stereo not given) | inactive |
| COc1cc2c(cc1OC)[C@H](C)N(C(=O)NCc1ccccc1)CC2 | inactive |
| CC(=O)Nc1nc(C)nc(-c2ccccc2OC(C)=O)n1 | inactive |
| Cc1ccc(C(CC(=O)O)NC(=O)c2ccc(S(=O)(=O)N3CC(C)OC(C)C3)cc2)cc1 (stereo not given) | inactive |
| CCOC1=C2[C@H](c3ccc(C)cc3)N(S(=O)(=O)c3ccc(C)cc3)C[C@H]2n2c(=O)n(-c3ccccc3)c(=O)n2C1 | inactive |
| CC(=O)c1cccc(-c2csc3ncnc(Sc4nnnn4C)c23)c1 | inactive |
| CN1C(=O)NC(c2ccc(O)cc2)C2=C1CN(c1ccccc1)C2=O (stereo not given) | inactive |
| Cc1ccc(NC(=O)c2ccccc2-c2ccccc2C(=O)O)cc1C | inactive |
| O=C(CC(NC(=O)c1ccccc1)c1ccccc1)Nc1cccc2ccccc12 (stereo not given) | inactive |
| C=C(C)C1Cc2c(C)nn(-c3cccc4cccnc34)c2C1 (stereo not given) | inactive |
| O=C(COc1ccc(Cl)cc1)NCCS(=O)(=O)N1CCN(c2ccccc2F)CC1 | inactive |
| O=C(COc1cccc2c1CCNC2=O)NC1CCCCC1 | inactive |
| COc1ccc(CN(C)C(=O)CCN=C2NS(=O)(=O)c3ccccc32)c(OC)c1 | inactive |
| CC(C)CC(=O)Nc1cccc(-c2nc3ncccc3o2)c1 | inactive |
| COc1ccc(Cc2nnc(NC(=O)Cc3cccs3)s2)cc1OC | inactive |
| CCOC(=O)c1c(C)[nH]c(C(C)=NNC(=O)c2cccs2)c1C | inactive |
| CCOC(=O)c1oc2ccccc2c1NC(=O)c1ccco1 | inactive |
| CCCCOc1ccc(SCCCN2CCOCC2)cc1 | inactive |

| SMILES | outcome |
| --- | --- |
| C/C(=N\NC(=O)CO/N=C(\C)c1cccs1)c1ccc(N)cc1 | inactive |
| Cc1ccnc(NS(=O)(=O)c2ccc(NC(=O)CCc3ccccc3)cc2)n1 | inactive |
| FC(F)(F)c1ccc(Cl)c(-n2c(Cc3cccs3)n[nH]c2=S)c1 | inactive |
| COc1ccc(CNC(=O)C2Cc3c(-c4ccccc4)ccnc3O2)cc1OC (stereo not given) | inactive |
| O=C(OC1CCOC1=O)c1cc(-c2ccc(Cl)cc2)nc2ccccc12 (stereo not given) | inactive |
| COc1ccc(C2CNC(=O)C2)cc1OC1CCCC1 (stereo not given) | inactive |
| O=S(=O)(NCc1ccccc1)c1ccc(S(=O)(=O)N2CCCCC2)cc1 | inactive |
| CCCn1c(O)c(N=NC(=O)c2cccnc2)c2cc(Br)ccc21 | inactive |
| COc1ccc(C(=O)N=C2CCC(C#N)=C3c4cc(OC)c(OC)cc4CCN23)cc1 | inactive |
| C=CCN=c1sc(C(=O)OC)cc(=O)n1CC=C | inactive |
| CC(=O)C(C)n1c(CN(C)Cc2ccccc2)nc2c1c(=O)n(C)c(=O)n2C (stereo not given) | inactive |
| COC(=O)C1CCN(c2cc(Cl)nc(N)n2)CC1 | inactive |
| O=C(Nc1ccc(Br)cc1)c1cc2ccccn2n1 | inactive |
| COc1ccc(C(=O)Nc2ccccc2C(=O)NCC2CCCO2)cc1 (stereo not given) | inactive |
| O=C(NC(=S)NCC1CCCO1)c1ccc(Cl)cc1Cl (stereo not given) | inactive |
| COC(=O)c1c(C)oc(C)c1S(=O)(=O)Nc1ccc(C(C)C)cc1 | inactive |
| COc1ccc(/C=C/c2noc(-c3ccccc3OC(C)=O)n2)cc1 | inactive |
| CCCCc1[nH]c(=O)c(C#N)c2c1CCCC2 | inactive |
| COC(=O)c1ccc(Oc2ccc(C(F)(F)F)cn2)cc1 | inactive |
| c1cc2c(cc1CN1CCN(C3CCCCCC3)CC1)OCO2 | inactive |
| CCOc1ncccc1C(=O)NCc1ccc(C)cc1 | inactive |
| CCOc1ncccc1C(=O)NNC(=O)c1ccccc1-n1cccc1 | inactive |
| O=C(c1cccs1)N(Cc1ccccn1)Cc1ccco1 | inactive |

| SMILES | outcome |
| --- | --- |
| COc1ccc2nc(CCN(C)C(=O)C3CCC(=O)N(Cc4cccc(F)c4)C3)[nH]c2c1 (stereo not given) | inactive |
| CC1(C)CCCC(C)(C)N1CC(O)COCCOc1ccc(Br)cc1 (stereo not given) | inactive |
| Cc1ccc2c(c1)CCCN2C(=O)c1ccc2c(c1)OCO2 | inactive |
| CN(C(=O)c1ccc2c(c1)SC1=NS(=O)(=O)CCN12)C(c1ccccc1)c1ccccc1 | inactive |
| CCOc1ccc(CCNC(=O)Cn2ccc3ccccc3c2=O)cc1OCC | inactive |
| COc1cc(CN(C)c2ccc(S(=O)(=O)N3CCCC3)cn2)ccc1OC(F)F | inactive |
| CC(C)(C)C1=Nn2c(nnc2C2CCCCC2)SC1 | inactive |
| COc1ccc(CCNC(=O)CCC(=O)c2cccs2)cc1OC | inactive |
| COc1ccc(C2CC(=O)C(c3ccc(C)cc3)=CN2Cc2ccccc2)cc1 (stereo not given) | inactive |
| CCN1CCN(c2nnc(-c3ccccc3)c3ccccc23)CC1 | inactive |
| CCn1cc(C(=O)O)c(=O)c2cc(F)c(N3CCN(C(=S)NC(=O)c4cccc(C)c4)CC3)cc21 | inactive |
| CCOC(=O)c1nn(-c2ccccc2)c2nc(Nc3ccccc3)cc(=O)n12 | inactive |
| CC1CC1C(=O)Nc1cc(C(F)(F)F)ccc1N1CCOCC1 (stereo not given) | inactive |
| O=C(N=C1SC2CS(=O)(=O)CC2N1c1ccc(F)c(Cl)c1)C1CC1 (stereo not given) | inactive |
| CCCc1nc(-c2cc3cc(C)ccc3[nH]c2=O)no1 | inactive |
| CC(=O)N1CCN(c2nnc(-c3ccc(C)cc3)c3ccccc23)CC1 | inactive |
| O=c1c2sccc2n(Cc2cccc(F)c2)c(=O)n1-c1ccc(F)cc1 | inactive |
| Cc1ccc(-c2ccc([C@@H]3[C@@H]4CN(Cc5ccccc5F)C[C@H]3N4)cc2)cc1 | inactive |
| CC1Oc2ccccc2N(Cc2cccc(F)c2)C1=O (stereo not given) | inactive |
| COc1ccc(CN(C)C(=O)COc2cccc(-n3cnnn3)c2)cc1OC | inactive |
| COc1cc(/C=N/NC(=O)CNC(=O)c2cccs2)ccc1O | inactive |
| O=C(Nc1ccc(F)cc1)C1COc2ccccc2O1 (stereo not given) | inactive |
| CN(C(=O)c1ccc(C#N)cc1)c1nnc(-c2cnccn2)s1 | inactive |

| SMILES | outcome |
| --- | --- |
| CC(C)CCn1c(=O)c2ccccc2n2c(CN3CCOCC3)nnc12 | inactive |
| O=C(NC(=S)Nc1cccc2[nH]ncc12)c1ccccc1 | inactive |
| COc1ccc(C(=O)/C=C2/c3ccccc3CC(C)(C)N2C)cc1OC | inactive |
| Nc1[nH]c(C(=O)c2ccccc2)c(-c2ccncc2)c1C(=O)NCc1cccc2ccccc12 | inactive |
| COc1cc(CN2CCC(n3nccc3NC(=O)C3CCOC3)CC2)ccc1F (stereo not given) | inactive |
| COc1ccc(C(=O)c2ccc(OC)c(OC)c2)cc1 | inactive |
| COc1ccc(-c2nc(N)ncc2-c2ccc(OC)c(OC)c2)c(O)c1 | inactive |
| COc1ccc(C(=O)c2cnc[nH]2)cc1OC | inactive |
| COc1ccc(C(=O)O/N=C(\N)c2ccc(OC)c(OC)c2)cc1 | inactive |
| c1ccc(-c2nnc3n2-c2ccccc2SC3)cc1 | inactive |
| COCCOC(=O)C1=C(C)NC(=O)N(C(C)=O)C1c1ccc(Cl)cc1 (stereo not given) | inactive |
| Cc1cc2nc(-c3ccc(Cl)cc3)c(Cc3ccsc3)n2c(C)c1Br | inactive |
| CCn1c(C)nc2cc(S(=O)(=O)C(F)(F)F)ccc21 | inactive |
| COc1cc2[nH]c3c(Cl)ncnc3c2cc1OC | inactive |
| COc1ccc(CC(=O)O/N=C(\N)c2ccccc2)cc1OC | inactive |
| COc1ccc(/C=N/NC(=O)Cn2nnc3ccccc32)cc1OC | inactive |
| COc1ccc(/C=N/NC(=O)CCOc2ccccc2C)cc1OC | inactive |
| CNS(=O)(=O)c1ccc2c3c(cccc13)C(=O)N2 | inactive |
| CCOC(=O)c1c(N)c(C#N)c2n1CCCC2 | inactive |
| COc1ccc(C2=NOC(C(=O)Nc3cccnc3)C2)cc1OC (stereo not given) | inactive |
| O=S(=O)(c1ccc(Cl)nc1)N1CCc2ccccc21 | inactive |
| COc1ccc(NC(=O)C2CCCN2S(=O)(=O)c2ccc3c(c2)CC(C)N3C(C)=O)cc1OC (stereo not given) | inactive |
| COc1ccc(CC(=O)OCC(=O)N2CCCc3ccccc32)cc1OC | inactive |
